# High-throughput results from PubChem BioAssay.
# This is a sample that favours compounds with a hit; in the whole collection about 7.9% have one here.
# HT1080 IDH1KD tx: toxicity to HT-1080 IDH1 knockdown cells (counter line); HT-1080 IDH1 knockdown viability, ATP luminescence, 48 h; Potency, µM (highest dose often 46.1 µM), for the others: at the top dose activity, negative = toxicity, hits mostly cytotoxic; 360,000 compounds, 2% hits;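 also: 0% = DMSO wells and -100% = cell-free medium wells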
#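 % activity derives from luminescence (CellTiter-Glo), normalised to DMSO and no-cell wells. HT-1080-IDH1KD cells, 750/well, had 48 h compound exposure at 37 °C.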
# HT1080NT lethal: kills 2HG-producing HT-1080-NT fibrosarcoma cells | HT-1080-NT fibrosarcoma viability, CellTiter-Glo ATP luminescence, 48 h | Potency, µM (titrated, usually from 46.1 µM), for inactives: at the top dose activity, negative = less viability, most hits filed as cytotoxic | 360,000 compounds, 1.6% hits | AID 686970;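 also: NT is the 2HG producing partner of a matched IDH1 knockdown line; 0% = DMSO-treated cells and -100% = media-only wells without cells; nearly all actives have a fitted effect of over 55% in size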
#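 Fibrosarcoma NT cells, 750 per well in 5% FBS RPMI, were exposed to compound for 48 hours. Viability: CellTiter-Glo luminescence.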
# MCF10A rereplic: inducers of DNA re-replication in MCF 10A breast cells; MCF 10A DNA re-replication, Hoechst nuclear intensity, 48 h; Potency, µM (series often up to 46.1 µM), without a hit: top-dose activity, positive = re-replication, actives largely listed as activators; 350,000 compounds, 2.9% hits; also: % of control where 0% means no effect; nearly all actives have a fitted effect of over 50% in size
# KB-V1 cytotox: kills drug-selected multidrug resistant KB-V1 cells | KB-V1 MDR cells viability, CellTiter-Glo, 72 h | 400,000 compounds, 3.4% hits | Potency, µM (doses to about 46.1 µM), usual class: cytotoxic; also: % is scaled to controls: 0 for no effect and ±100 for the full control effect; nearly all actives have a fitted effect of over 60% in size
#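 Cells of the MDR subline KB-V1 are plated, dosed with compound at multiple concentrations, and incubated 72 h at 37 degrees C; CellTiter-Glo is then added and luminescence read after 10 min.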
# SW480 rerep: inducers of DNA re-replication in SW480 colon cancer cells. SW480 DNA re-replication, Hoechst DNA content imaging, 48 h. Potency, µM (doses to about 46.1 µM), inactives show top-dose re-replication activation, actives largely listed as activators. 340,000 compounds, 1.8% hits. AID 624297; also: % of control where 0% means no effect; nearly all actives have a fitted effect of over 55% in size
#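 Treated cells incubate 48 hr (37 C, 5% CO2), are stained 40 min with Hoechst, and nuclear fluorescence is enumerated; a rise in nuclei with high DNA signal marks re-replication.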
# KB-3-1 tox: KB-3-1 parental cell cytotoxicity; KB-3-1 viability, CellTiter-Glo ATP luminescence, 72 h; Potency, µM (titrated, usually from 46.1 µM), most hits filed as cytotoxic; 400,000 compounds, 1.4% hits; AID 1347075; also: % is scaled to controls: 0 for no effect and ±100 for the full control effect; nearly all actives have a fitted effect of over 60% in size
#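 Cytotoxicity measured as CellTiter-Glo luminescence after 72 h at 37 C. Compound titrations were pinned onto drug-naive KB-3-1 parental adenocarcinoma cells grown in DMEM with 10% FBS, and normalized data fitted to concentration-response curves.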
# * hit, by the source's call; i = inactive; ? = inconclusive; nt = not tested or not shown. Calls follow the shape of the dose curve; as a rule, active = well fitted curve in the direction sought with a large enough effect; inconclusive = small, poorly fitted or top-dose-only effect, or another doubt; inactive = no such curve, though single readings can be large; an effect the other way counts as inactive or inconclusive. Potency is read from the fitted curve at half-maximal effect.
SMILES,HT1080 IDH1KD tx,HT1080NT lethal,MCF10A rereplic,KB-V1 cytotox,SW480 rerep,KB-3-1 tox
CC(C)(C)c1ccc(S(=O)(=O)NC(Cc2ccccc2)C(=O)O)cc1 (stereo not given),-6%,-1%,4%,i,-2%,i
Cc1ccc(C(=O)N(CN2CCCC2=O)c2ccccc2)cc1C,-1%,-10%,10%,?,3%,i
COc1cccc(CNc2ccc3[nH]c(=O)[nH]c3c2)c1OCc1ccccc1,-8%,-8%,1%,i,0%,i
COCCCC1CCN(C(=O)CCc2nnc(CCCCc3ccccc3)o2)CC1,0%,8%,4%,i,-5%,i
O=C(COc1ccc2c3c(c(=O)oc2c1)CCCC3)NCCCN1CCOCC1,14%,2%,-1%,i,-6%,i
Cc1ccc(NC(=O)CN(C)C(=O)c2ccccc2Cc2ccccc2)cc1,-21%,-1%,-18%,i,-70%,i
Cc1nc2c(OCc3ccc(C(F)(F)F)cc3)cccn2c1N(C)CC1CC1,?,6.5µM*,nt,i,nt,i
CSc1ccccc1NC(=O)CN(C)C(=O)c1c(C)nn(Cc2ccccc2)c1C,-8%,-2%,-2%,21µM*,-4%,i
O=C(CCCCCn1c(=S)[nH]c2ccc(N3CCOCC3)cc2c1=O)NCc1ccc(Cl)cc1,15%,-11%,6.5µM*,i,?,?
COc1cc(CNc2ccc(N3CCCC3)cc2)cc(Cl)c1OC,?,16µM*,23µM*,?,?,12µM*
O=C(C[n+]1ccccc1)NNc1ccccc1,4.6µM*,2.6µM*,19%,i,2%,6.5µM*
CC1(C)NC(=O)N(CC(O)COc2ccc(-c3ccc(C#N)cc3)cc2)C1=O (stereo not given),-10%,-8%,7%,21µM*,-10%,i
O=C(O)c1ccc(N/N=C/c2ccc3c(c2)OCO3)cc1,23µM*,18µM*,3%,?,10%,21µM*
COc1ccc(NC(=O)c2ccc3snnc3c2)cc1,-1%,6%,-4%,i,1%,i
Cc1ccc(-n2ncc(C(=O)N3CCN(c4ncccn4)CC3)c2C2CCN(C(=O)OC(C)(C)C)CC2)cc1,nt,nt,nt,i,nt,i
COc1cccc(NC(=O)CCSc2ccc3ccccc3n2)c1,6%,?,10%,i,0%,i
O=C(Cc1ccc(-n2cccc2)cc1)NCc1cccs1,2.6µM*,2.3µM*,?,1.2µM*,?,1.6µM*
S=C(Nc1cccnc1)Nc1cccc2cnccc12,3%,0%,8%,i,5%,?
COc1ccc(C2=CC(=O)OC(C)(c3ccccc3)O2)cc1 (stereo not given),-26%,-16%,?,16µM*,?,i
Cc1ccc(S(=O)(=O)NC(N)=NCCc2ccc(Cl)cc2)cc1,-7%,-9%,-9%,16µM*,-8%,i
COc1ccc(OC)c(NS(=O)(=O)c2ccc(-c3cc(C)no3)s2)c1,nt,nt,nt,?,nt,4.6µM*
COc1ccccc1-c1nnc(NC(=O)c2ccc(S(=O)(=O)N3CCCC3)cc2)o1,?,?,3%,?,?,?
Cc1c(Nc2nc(-c3ccc(Cl)cc3)cs2)c(=O)n(-c2ccccc2)n1C,-17%,-7%,6%,7.3µM*,2%,?
O=c1cc(-c2ccccc2)c2ccc(O)c(CN3CCCCC3)c2o1,-7%,-8%,?,13µM*,-1%,i
N#Cc1ccc(CSc2nnc(-c3ccccc3)n2Cc2ccco2)cc1,?,-9%,?,3.7µM*,-1%,i
SMILES,HT1080 IDH1KD tx,HT1080NT lethal,MCF10A rereplic,KB-V1 cytotox,SW480 rerep,KB-3-1 tox
COc1ccc(N2CCN(C(=O)Cn3cncn3)CC2)cc1,13%,3%,1%,i,-4%,i
CCCC(c1nnnn1Cc1ccco1)N1CCN(c2cc(Cl)ccc2C)CC1 (stereo not given),?,-9%,25µM*,?,2%,?
NC(=O)NNc1ccccc1,nt,nt,4%,nt,26%,nt
O=C(NCCS(=O)(=O)c1ccc(Cl)cc1)c1ccc(F)cc1,8%,9%,-15%,i,2%,i
Clc1ccc(-c2cc(CN3CCCCC3)no2)cc1Cl,-13%,-10%,20%,i,-5%,i
O=C(Nc1ccccc1-c1ccccc1)NC1CC2CCCC(C1)N2Cc1ccc(F)cc1 (stereo not given),-17%,-17%,?,i,?,i
COc1ccc(N2CCN(C(=O)c3ccc(CS(=O)c4cccc(C)c4)o3)CC2)cc1 (stereo not given),?,?,?,i,5.8µM*,?
Cc1ccc(Cl)cc1N1CCN(S(=O)(=O)c2ccc3c(c2)oc(=O)n3C)CC1,6%,-2%,2%,13µM*,7%,i
COc1ccc(OC)c(CCNC(=O)C(C)n2nc(C)c3c(C)n(-c4ccccc4)nc3c2=O)c1 (stereo not given),-13%,-1%,0%,?,10%,?
CN(C)c1ccc(/C=C/c2ccnc3ccccc23)cc1N,nt,nt,nt,i,nt,i
Cc1ccc(/C=C/c2nc3ccccc3c(=O)n2CCc2ccccc2)cc1,-12%,-19%,?,2.6µM*,10%,i
COCCNS(=O)(=O)c1ccc2c(c1)n(C)c(=O)n2C,28%,6%,-5%,i,-1%,i
CN(Cc1ccccc1)Cc1cc(=O)oc2ccccc12,0%,-2%,nt,9.2µM*,nt,i
O=C1N(Cc2ccccc2F)c2ccccc2C12OCCCO2,2%,7%,-2%,i,1%,i
Cn1c(CN2CCOCC2)nnc1SCc1ccc(C#N)cc1,-2%,7%,5%,i,-15%,i
COc1cc(/C=C/c2ccc3cccc(O)c3n2)cc(Br)c1OC,?,?,15µM*,?,?,15µM*
